# Data reported in PMC12820563, “FoxP3 forms a head-to-head dimer in vivo and stabilizes its multimerization on adjacent microsatellites”.
# Whole data set: some 16,000 sequences, median “rpm ratio (pull-down/input)” near 0.5, cut for the highest 2% near 5.5. The sample as a whole holds a higher share of the highest values than the screen did.
# Biological target: T1, MBP-FoxP3dN (Mus musculus, UniProt Q99JB6 188-423)
# T1 sequence: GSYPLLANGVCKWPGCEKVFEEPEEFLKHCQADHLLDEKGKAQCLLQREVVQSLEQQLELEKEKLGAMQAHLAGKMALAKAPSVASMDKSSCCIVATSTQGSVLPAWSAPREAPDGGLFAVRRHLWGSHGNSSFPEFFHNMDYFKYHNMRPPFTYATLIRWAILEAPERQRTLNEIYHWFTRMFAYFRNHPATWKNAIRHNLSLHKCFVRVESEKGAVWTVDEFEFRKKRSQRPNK
# Assay: PD-seq (MBP pull-down with sequencing); 20 mM Tris-HCl pH 7.5, 100 mM NaCl, 1.5 mM MgCl2, 0.4 uM protein, 0.1 uM dsDNA library, 30 min, room temperature, amylose pull-down; high values mean tight binding
# Details: protein: recombinant; tags: His6-MBP; chain copies: 2; dsDNA, one strand shown
# Procedure, shortened: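 In Tris pH 7.5 buffer with NaCl and MgCl2, 0.4 µM His6-MBP-tagged mouse FoxP3 or FoxP1 fragment lacking the N-terminus, from E. coli, met 0.1 µM Klenow-filled double-stranded degenerate DNA library for 30 min at room temperature. Three washes on amylose resin followed capture of the complexes, then proteinase K release of DNA, PCR barcoding and Illumina sequencing. Binding is taken as pooled-replicate reads-per-million enrichment of pull-down relative to input.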
row,Sequence,binding signal
1,GATGATTGTTCTCCCAGCTGATGAATTTAAGGCATCGAGTAAACAAATTTTCCTAATCTTTCTGTTCAAGCGCCATCTAC,0.732 RPM ratio (pull-down/input)
2,GATGATTGTTCTCCCAGCTGATGAATTAAAGAATTCGAGTAAACAAATTTTCCTAATCTTTCTGTTCAAGCGCCATCTAC,0.677 RPM ratio (pull-down/input)
3,GATGATTGTTCTCCCAGCTGATGAATTTTTGTGGTCGAGTAAACAAATTTTCCTAATCTTTCTGTTCAAGCGCCATCTAC,0.472 RPM ratio (pull-down/input)
4,GATGATTGTTCTCCCAGCTGATGAATTTTTAGCCTCGAGTAAACAAATTTTCCTAATCTTTCTGTTCAAGCGCCATCTAC,0.414 RPM ratio (pull-down/input)
5,GATGATTGTTCTCCCAGCTGATGAATTGCCGCATTCGAGTAAACAAATTTTCCTAATCTTTCTGTTCAAGCGCCATCTAC,7.28 RPM ratio (pull-down/input)
6,GATGATTGTTCTCCCAGCTGATGAATTCACCTTATCGAGTAAACAAATTTTCCTAATCTTTCTGTTCAAGCGCCATCTAC,0.363 RPM ratio (pull-down/input)
7,GATGATTGTTCTCCCAGCTGATGAATTTCCGTTATCGAGTAAACAAATTTTCCTAATCTTTCTGTTCAAGCGCCATCTAC,0.615 RPM ratio (pull-down/input)
8,GATGATTGTTCTCCCAGCTGATGAATTTCTTGCGTCGAGTAAACAAATTTTCCTAATCTTTCTGTTCAAGCGCCATCTAC,0.535 RPM ratio (pull-down/input)
9,GATGATTGTTCTCCCAGCTGATGAATTCGCATGTTCGAGTAAACAAATTTTCCTAATCTTTCTGTTCAAGCGCCATCTAC,1.95 RPM ratio (pull-down/input)
10,GATGATTGTTCTCCCAGCTGATGAATTATAACCGTCGAGTAAACAAATTTTCCTAATCTTTCTGTTCAAGCGCCATCTAC,0.364 RPM ratio (pull-down/input)
11,GATGATTGTTCTCCCAGCTGATGAATTTCCGTGCTCGAGTAAACAAATTTTCCTAATCTTTCTGTTCAAGCGCCATCTAC,0.332 RPM ratio (pull-down/input)
12,GATGATTGTTCTCCCAGCTGATGAATTGATGCATTCGAGTAAACAAATTTTCCTAATCTTTCTGTTCAAGCGCCATCTAC,6.87 RPM ratio (pull-down/input)
13,GATGATTGTTCTCCCAGCTGATGAATTAATTCTGTCGAGTAAACAAATTTTCCTAATCTTTCTGTTCAAGCGCCATCTAC,0.249 RPM ratio (pull-down/input)
14,GATGATTGTTCTCCCAGCTGATGAATTATTTTGTTCGAGTAAACAAATTTTCCTAATCTTTCTGTTCAAGCGCCATCTAC,1.15 RPM ratio (pull-down/input)
15,GATGATTGTTCTCCCAGCTGATGAATTTTTTTATTCGAGTAAACAAATTTTCCTAATCTTTCTGTTCAAGCGCCATCTAC,0.313 RPM ratio (pull-down/input)
16,GATGATTGTTCTCCCAGCTGATGAATTTTGTTGGTCGAGTAAACAAATTTTCCTAATCTTTCTGTTCAAGCGCCATCTAC,7.07 RPM ratio (pull-down/input)

row,Sequence,binding signal
1,GATGATTGTTCTCCCAGCTGATGAATTAGCCCATTCGAGTAAACAAATTTTCCTAATCTTTCTGTTCAAGCGCCATCTAC,0.4 RPM ratio (pull-down/input)
2,GATGATTGTTCTCCCAGCTGATGAATTGTTTGTTTCGAGTAAACAAATTTTCCTAATCTTTCTGTTCAAGCGCCATCTAC,7.87 RPM ratio (pull-down/input)
3,GATGATTGTTCTCCCAGCTGATGAATTGAGCACGTCGAGTAAACAAATTTTCCTAATCTTTCTGTTCAAGCGCCATCTAC,0.919 RPM ratio (pull-down/input)
4,GATGATTGTTCTCCCAGCTGATGAATTTCAACGATCGAGTAAACAAATTTTCCTAATCTTTCTGTTCAAGCGCCATCTAC,0.284 RPM ratio (pull-down/input)
5,GATGATTGTTCTCCCAGCTGATGAATTTGTTTTGTCGAGTAAACAAATTTTCCTAATCTTTCTGTTCAAGCGCCATCTAC,7.57 RPM ratio (pull-down/input)
6,GATGATTGTTCTCCCAGCTGATGAATTAACAACTTCGAGTAAACAAATTTTCCTAATCTTTCTGTTCAAGCGCCATCTAC,0.722 RPM ratio (pull-down/input)
7,GATGATTGTTCTCCCAGCTGATGAATTCCTTTTATCGAGTAAACAAATTTTCCTAATCTTTCTGTTCAAGCGCCATCTAC,0.345 RPM ratio (pull-down/input)
8,GATGATTGTTCTCCCAGCTGATGAATTCCCATTTTCGAGTAAACAAATTTTCCTAATCTTTCTGTTCAAGCGCCATCTAC,0.336 RPM ratio (pull-down/input)
9,GATGATTGTTCTCCCAGCTGATGAATTAGGGCATTCGAGTAAACAAATTTTCCTAATCTTTCTGTTCAAGCGCCATCTAC,5.05 RPM ratio (pull-down/input)
10,GATGATTGTTCTCCCAGCTGATGAATTTGACGCATCGAGTAAACAAATTTTCCTAATCTTTCTGTTCAAGCGCCATCTAC,1.22 RPM ratio (pull-down/input)
11,GATGATTGTTCTCCCAGCTGATGAATTTATTTTCTCGAGTAAACAAATTTTCCTAATCTTTCTGTTCAAGCGCCATCTAC,5.54 RPM ratio (pull-down/input)
12,GATGATTGTTCTCCCAGCTGATGAATTGTTTGTGTCGAGTAAACAAATTTTCCTAATCTTTCTGTTCAAGCGCCATCTAC,8.22 RPM ratio (pull-down/input)
13,GATGATTGTTCTCCCAGCTGATGAATTGTATAACTCGAGTAAACAAATTTTCCTAATCTTTCTGTTCAAGCGCCATCTAC,0.812 RPM ratio (pull-down/input)
14,GATGATTGTTCTCCCAGCTGATGAATTGTTTTGGTCGAGTAAACAAATTTTCCTAATCTTTCTGTTCAAGCGCCATCTAC,3.65 RPM ratio (pull-down/input)
15,GATGATTGTTCTCCCAGCTGATGAATTGACACTCTCGAGTAAACAAATTTTCCTAATCTTTCTGTTCAAGCGCCATCTAC,0.6 RPM ratio (pull-down/input)
16,GATGATTGTTCTCCCAGCTGATGAATTTTGTTGTTCGAGTAAACAAATTTTCCTAATCTTTCTGTTCAAGCGCCATCTAC,8.13 RPM ratio (pull-down/input)
